This note sets out measurements from PubChem BioAssay (NCI).

This is part of a sample that, as a whole, favours compounds with a hit. Of some 83,000 tested, about 20% had one in any assay.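 Percent growth is the endpoint: 0 to 100 indicates growth inhibition (40 means 60% inhibition), 0 means no net growth, and negative values indicate cell death.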 Unmarked numbers belong to inactive results. Active and inactive are the calls of the source. The calls were made as follows: active = growth percent below 10; inactive = the rest.

Some test systems named below: HCT-15 colon; SNB-75 CNS; SNB-19 CNS; U251 CNS; PC-3 prostate; SK-MEL-5 melanoma; UACC-62 melanoma; LOX IMVI melanoma; SK-MEL-28 melanoma; SK-MEL-2 melanoma; SN12C renal; UO-31 renal; TK-10 renal; ACHN renal; CAKI-1 renal; CCRF-CEM leukemia; MOLT-4 leukemia; EKVX NSCLC; A498 renal.
Holding throughout (test): NCI-60 one-dose screen, 48 h (100 = growth as untreated, 0 = no growth, -100 = all killed)
Holding throughout (conditions): 10 µM unless noted

With `COC(=O)C(c1ccccc1)C(CC(=O)c1ccccc1)c1ccccc1` (centres undefined), the growth in the test on HCT-15 colon is 97.1%; in the test on SNB-75 CNS it was 83.2%; in the test with SNB-19 CNS, 101%; with U251 CNS, 92.2%; in the test on PC-3 prostate, 62.3%; in the test with SK-MEL-5 melanoma it was 82.1%. The growth is 88.7% in the test with UACC-62 melanoma; 82.7% with LOX IMVI melanoma; 91.8% in the test with SK-MEL-28 melanoma; 85.5% with SK-MEL-2 melanoma; 102% in the test with SN12C renal; 75% in the test with UO-31 renal. The growth with TK-10 renal was 92.4%; in the test on ACHN renal, 86.6%; with CAKI-1 renal, 74.8%; in the test on CCRF-CEM leukemia, 84.7%; in the test on MOLT-4 leukemia it was 71%.
Turning to `CCOC(=O)C1=C(C)NC(C)=C(C(=O)OCC)C1c1cc(Br)c(O)c(OC)c1`, the growth in the test with HCT-15 colon was 30.9%; in the test with SNB-75 CNS, 8.16% (active); in the test on SNB-19 CNS it was 45.2%; in the test on U251 CNS it was 33.1%; in the test with PC-3 prostate it was 32.6%; in the test with SK-MEL-5 melanoma it was 19.5%. Also, the growth with UACC-62 melanoma was 48.8%; with LOX IMVI melanoma, 36.7%; in the test on SK-MEL-28 melanoma, 47.5%; in the test with SK-MEL-2 melanoma it was -7.22% (active); in the test on EKVX NSCLC it was 42.5%; with SN12C renal it was 48.5%. In addition, the growth in the test with UO-31 renal is 40.3%; in the test with TK-10 renal, 34.1%; in the test with ACHN renal, 61.3%; in the test on CAKI-1 renal it was 30.1%; in the test with CCRF-CEM leukemia, 19.9%; in the test on MOLT-4 leukemia, 44.8%.
In the case of `Cc1ccc(C2C3CC4CCCCC4N3[C@@]3(C(=O)Nc4cc(Cl)ccc43)C2C(=O)c2nc3ccccc3[nH]2)cc1` (some centres undefined), the growth in the test with HCT-15 colon was 21.5%; in the test on SNB-75 CNS, 45.1%; in the test on SNB-19 CNS, 49.7%; in the test with U251 CNS, 38%; in the test on PC-3 prostate it was 25.3%; in the test with SK-MEL-5 melanoma, 45%. The growth with UACC-62 melanoma is 54.7%; in the test with LOX IMVI melanoma, 29.7%; in the test on SK-MEL-28 melanoma, 66.2%; with EKVX NSCLC it was 27.3%; with SN12C renal, 44.8%; in the test on UO-31 renal it was 19.8%. The growth in the test on TK-10 renal was 39.6%; in the test on ACHN renal, 40.5%; with CAKI-1 renal it was 16.5%; in the test on CCRF-CEM leukemia it was 27.8%; with MOLT-4 leukemia, 2.61% (active).
Regarding `CCNC(=O)c1[nH]cc(-c2ccc(OC)cc2)c1-c1cc(OC)cc(OC)c1`, the growth is 68.6% in the test with HCT-15 colon; 67% in the test on SNB-75 CNS; 84% in the test on SNB-19 CNS; 98% in the test on U251 CNS; 84.2% in the test on PC-3 prostate; 61.1% in the test on SK-MEL-5 melanoma. In addition, the growth is 48.2% with UACC-62 melanoma; 83.4% with LOX IMVI melanoma; 87.9% in the test with SK-MEL-28 melanoma; 85.4% with SN12C renal; 77.4% in the test with UO-31 renal; 115% with TK-10 renal. Also, the growth was 59.9% in the test with CAKI-1 renal, 91.1% in the test with A498 renal and 94.5% in the test with MOLT-4 leukemia.
Turning to `CC(C)(C)CC(C)(C)Nc1c(-c2ccc(C(F)(F)F)cc2)nc2cnccn12`, the growth with HCT-15 colon was 73.8%; with SNB-75 CNS, 81.1%; in the test on SNB-19 CNS, 91.8%; with U251 CNS it was 93%; with PC-3 prostate it was 68.5%; with SK-MEL-5 melanoma, 90%. Further, the growth is 72.9% in the test with UACC-62 melanoma; 97.6% in the test on LOX IMVI melanoma; 93.9% in the test with SK-MEL-28 melanoma; 91% in the test with SK-MEL-2 melanoma; 64.1% in the test with UO-31 renal; 102% with TK-10 renal. Also, the growth with CAKI-1 renal was 75.4%; with A498 renal, 83.8%; in the test with CCRF-CEM leukemia it was 85.8%; in the test on MOLT-4 leukemia, 68.5%.
As to `C=CCn1c(SCC(=O)Nc2ccc(C(=O)/C=C/c3cc(OC)c(OC)c(OC)c3)cc2)nnc1-c1cc(-c2ccc(S(C)(=O)=O)cc2)nc2ccccc12`, the growth in the test on HCT-15 colon was 69.7%; in the test with SNB-75 CNS, 55.7%; in the test with SNB-19 CNS it was 74.1%; in the test on PC-3 prostate, 88.8%; in the test with SK-MEL-5 melanoma, 82.7%; in the test on UACC-62 melanoma, 75.5%. Also, the growth in the test on LOX IMVI melanoma was 67%; in the test on SK-MEL-28 melanoma, 108%; in the test with SK-MEL-2 melanoma, 103%; in the test on EKVX NSCLC it was 90.9%; with SN12C renal, 88.5%; with UO-31 renal, 78.4%. For the same molecule, the growth in the test on TK-10 renal is 159%; in the test on ACHN renal, 91.9%; in the test on CAKI-1 renal, 77.3%; with CCRF-CEM leukemia, 35%; with MOLT-4 leukemia, 56.3%.
Turning to `COc1ccc(C(=O)/C=C/c2c(OC)cc(OC)cc2OC)c(OC)c1`, the growth in the test on HCT-15 colon is 5.27% (active); in the test with SNB-75 CNS, 8.7% (active); in the test with SNB-19 CNS, 33.6%; in the test with U251 CNS, 15.5%; with PC-3 prostate, 6.39% (active); in the test with SK-MEL-5 melanoma, -5.47% (active). Moreover, the growth is 11.9% with UACC-62 melanoma; 27.3% in the test on LOX IMVI melanoma; 56.8% with SK-MEL-28 melanoma; -9.11% (active) in the test with SK-MEL-2 melanoma; 59.1% with EKVX NSCLC; 28.8% in the test with SN12C renal. Also, the growth in the test on UO-31 renal is 31.8%; in the test with TK-10 renal, 44.3%; with ACHN renal, 26.9%; with CAKI-1 renal it was -1.02% (active); in the test on A498 renal it was 13.8%; in the test on CCRF-CEM leukemia, 9.01% (active). In addition, the growth in the test on MOLT-4 leukemia is 33.6%.
For the molecule `O=S(=O)(NCCCNc1nccc(-c2c(-c3ccc(F)c(O)c3)nc3sccn23)n1)c1ccc(F)cc1`, the growth is 6.51% (active) in the test on HCT-15 colon; 51.3% in the test on SNB-75 CNS; 19.7% in the test with SNB-19 CNS; 2.83% (active) in the test with U251 CNS; 8.22% (active) in the test with PC-3 prostate; -45.1% (active) in the test with SK-MEL-5 melanoma. Also, the growth was -42.2% (active) in the test with UACC-62 melanoma; 2.15% (active) in the test on LOX IMVI melanoma; 9.19% (active) in the test with SK-MEL-28 melanoma; -29.9% (active) in the test with SK-MEL-2 melanoma; 30.6% in the test on EKVX NSCLC; 4.8% (active) with SN12C renal. Also, the growth in the test on UO-31 renal is -1.81% (active); in the test on TK-10 renal it was 27.6%; with ACHN renal, 6.06% (active); with CAKI-1 renal, 8.16% (active); with A498 renal, -10.9% (active); in the test with CCRF-CEM leukemia, -13.2% (active). For the same molecule, the growth in the test with MOLT-4 leukemia is -3.88% (active).
With `CC1(C)NCCC[C@]2(C)[C@H]3CC=C4[C@@H]5C[C@@](C)(CO)CC[C@]5(C)CC[C@@]4(C)[C@]3(C)CC[C@@H]12`, the growth in the test with HCT-15 colon is 29.9%; with SNB-75 CNS it was 98.9%; in the test on SNB-19 CNS it was 61.6%; in the test on U251 CNS it was 34.2%; in the test on PC-3 prostate, 35.1%; in the test with SK-MEL-5 melanoma, 50.7%. For the same molecule, the growth in the test with UACC-62 melanoma was 73.6%; in the test with LOX IMVI melanoma, 45.2%; in the test on SK-MEL-28 melanoma, 68.2%; in the test with SK-MEL-2 melanoma, 48.4%; in the test with EKVX NSCLC, 86.5%; with SN12C renal, 62.1%. The growth in the test with UO-31 renal is 69.3%; with TK-10 renal it was 63.3%; in the test on ACHN renal it was 54.3%; in the test with CAKI-1 renal, 76.7%; in the test with MOLT-4 leukemia, 33.8%.
As for `C#CCn1cc(C=C2C(=O)NC(=S)NC2=O)c2cc(Cl)ccc21`, the growth in the test with HCT-15 colon was -23% (active); in the test with SNB-75 CNS, 43.9%; with SNB-19 CNS, 13.2%; with U251 CNS, 3.31% (active); with PC-3 prostate, 8.39% (active); with SK-MEL-5 melanoma, 40.8%. For the same molecule, the growth in the test on UACC-62 melanoma is 1.1% (active); with LOX IMVI melanoma it was -46.1% (active); in the test on SK-MEL-28 melanoma, -26.5% (active); with SK-MEL-2 melanoma it was 89.1%; with EKVX NSCLC it was 67.2%; in the test on SN12C renal, -34.9% (active). In addition, the growth is -73.4% (active) with UO-31 renal; 16.1% in the test with TK-10 renal; -25.2% (active) in the test on ACHN renal; 9.84% (active) in the test with CAKI-1 renal; -1.83% (active) with A498 renal; 0.645% (active) with CCRF-CEM leukemia. The growth in the test on MOLT-4 leukemia is 5.59% (active).
